PrPC surface inh = reduces human prion protein on the cell surface | P04156 | cell surface PrPC, TR-FRET read-out | inhibition, % at 13.8 µM | 370,000 tested, 0.43% active | AID 720596; in the data active means inhibition above about 24%; further: 0% = median of the test wells and 100% = reference compound wells
PrP UTR inh = suppresses PrP 5' UTR mRNA reporter expression; 340,000 tested, 0.35% active; inhibition, % (test concentration not listed); cell-based PrP 5' UTR mRNA reporter, plate reader; in the data active means inhibition above about 52%; further: 0 = median of the neutral control wells
DUSP3 inh = inhibitors of human VHR1 phosphatase (DUSP3) | P51452 | recombinant VHR phosphatase, pNPP absorbance | inhibition, % at 13.3 µM | 290,000 tested, 0.52% active | AID 1654; in the data active means inhibition above about 50%
Target sequence (P51452 whole entry, looked up): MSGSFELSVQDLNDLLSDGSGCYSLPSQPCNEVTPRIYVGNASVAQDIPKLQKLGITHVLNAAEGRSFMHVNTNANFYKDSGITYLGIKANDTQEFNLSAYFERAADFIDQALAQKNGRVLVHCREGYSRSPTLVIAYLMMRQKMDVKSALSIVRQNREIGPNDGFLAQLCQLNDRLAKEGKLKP
MazF activator = MazEF (E. coli) toxin RNase activation; P0AE70; FAM/BHQ RNA-DNA oligo cleavage fluorescence, 5 h; activation, % at 20 µM; 350,000 tested, 0.32% active; AID 504720; in the data active means activation above about 50%
Target sequence (P0AE70 whole entry, looked up): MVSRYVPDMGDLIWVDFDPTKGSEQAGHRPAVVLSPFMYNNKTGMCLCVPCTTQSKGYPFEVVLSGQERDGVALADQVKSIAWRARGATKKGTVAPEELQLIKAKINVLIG
3CLpro inhibitor = SARS-CoV 3CLpro protease inhibition | 290,000 tested, 0.14% active | recombinant SARS-CoV 3CLpro, quenched FRET peptide cleavage | P0C6X7 | inhibition, % at 6 µM | AID 1706; in the data active means inhibition above about 12%
Mtb hypoxia rep = reduces hypoxia-regulated biosensor signal in M. tuberculosis; 300,000 tested, 0.1% active; M. tuberculosis hypoxia-regulated fluorescent reporter, fluorescence; fluorescence inhibition, % (test concentration not listed); in the data active means fluorescence inhibition mostly above about 23%, no sharp cut-off; inactive means mostly below about 17%
Numbers without * were called inactive; x = no result given; + = active, no number. Rows were chosen to be rich in hits. Some 1.5% of all compounds tested hit in one or more screens of this group.

SMILES	PrPC surface inh	PrP UTR inh	DUSP3 inh	MazF activator	3CLpro inhibitor	Mtb hypoxia rep
COC(=O)C1=C(c2ccc(-c3ccccc3)c(F)c2)CC2CCC1N2C(=O)NCCc1ccccc1 (stereo unspecified)	x	x	x	x	x	1.2
CCOc1ccccc1NC(=O)Cn1nnc(C(=O)NCc2ccc3c(c2)OCO3)c1N	10.6	-23.1	-6.5	65.4*	11.1	2.9
CC1C/C(=C/c2cccn2C)C(=O)/C(=C/c2cccn2C)C1 (stereo unspecified)	-3.8	-15.8	-25.3	+	-2.0	8.7
NCCCCC(C(=O)NCCCCCCCCCCC(=O)N1CCNCC1)n1cc(CCO)nn1 (stereo unspecified)	x	x	x	x	x	3.3
Cc1nn(C)c(C)c1S(=O)(=O)N(CC(=O)N1CCc2ccccc21)c1ccc(C(C)C)cc1	6.7	-6.2	50.3*	8.5	1.6	-1.0
CC(NCc1ccccc1)=C(C#N)C(=O)NCc1ccccc1	x	x	x	x	x	4.7
CCOC(=O)c1c(NC(=S)Nc2ccccc2)sc2c1CCN(CC)C2	-31.8	-20.6	21.3	51.2*	-13.8	-0.9
O=C(O)c1ccc(NN=Cc2cc(Br)cs2)cc1	x	x	x	x	x	5.9
CC(C)(C)c1cc(CCC(=O)N2CCC2)cc(C(C)(C)C)c1O	20.8	-0.8	-11.3	3.1	-0.8	6.1
COc1ccc(Br)cc1C=NNC(=O)CN1CCN(Cc2ccccc2)CC1	x	x	x	x	x	1.4
Oc1ccc2c(c1)OCC1(O)Cc3cc(O)c(O)cc3C21 (stereo unspecified)	17.6	-4.8	x	x	x	x
CC(=O)Nc1c2c(nn1-c1ccccc1C)CS(=O)(=O)C2	5.7	-2.0	56.9*	-3.4	-1.8	-7.9
COc1ccc(NC(=S)N(CCC(C)C)C2CCN(C(C)C)CC2)cc1	-2.2	-17.7	-3.3	8.4	0.6	-1.4
C=CCN1C(=O)CSC1=NS(=O)(=O)c1ccc(Cl)cc1	x	x	x	x	x	-0.7
C=CC1c2cc(C)ccc2N(S(=O)(=O)c2ccc(C)cc2)C(c2ccccc2)C1(C#N)S(=O)(=O)c1ccccc1 (stereo unspecified)	x	x	x	x	x	12.4
CC(/C=N/NC(=O)c1cccs1)=C\c1ccco1	-2.7	-53.0	51.3*	3.8	2.6	x
Cn1c(C(C#N)=C2CCCCCN2)nc2ccccc21	x	x	x	x	x	2.8
Cc1cccc(CN2CCN(C(=O)Cc3ccccc3)CC2)c1	6.5	-14.2	13.6	-3.3	3.8	17.1
CC(=NNC(=O)CN(c1ccccc1)S(C)(=O)=O)c1ccccc1O	x	x	x	x	x	-3.1
O=C(COc1ccccc1C=C1SC(=O)NC1=O)Nc1ccccc1	x	x	x	x	x	2.8
Cc1ccc(C2=Nc3ccccc3N=C(c3ccco3)C2)c(O)c1	0.5	-35.7	27.3	12.2	-0.4	7.5
c1ccc(COc2ccc(-c3cc4nc(NCCOc5ccccc5)ccn4n3)cc2)cc1	9.6	x	x	x	x	x
O=C(COc1coc(CN2CCc3ccccc3C2)cc1=O)Nc1ccc(F)cc1F	-0.1	-15.8	x	211.4*	x	3.4
CCc1ccc(OCC(=O)NNCC(=O)Nc2ccc(OC)cc2)cc1	0.9	-19.8	x	5.6	x	56.9*
Cc1nc(CN2CCC(c3ccccc3)CC2)cc(=O)[nH]1	-6.0	-18.2	52.9*	0.9	4.1	2.0
SMILES	PrPC surface inh	PrP UTR inh	DUSP3 inh	MazF activator	3CLpro inhibitor	Mtb hypoxia rep
Cn1c(=O)c2[nH]c(-c3ccccc3)c(O)c2n(C)c1=O	-3.5	-6.0	-12.5	+	-3.2	2.5
O=C(COC(=O)C12CC3CC(CC(C3)C1)C2)Nc1nccs1	2.1	-15.8	52.0*	-6.6	8.6	-8.5
C=CCOc1ccc(/C=N/NC(=O)CC(=O)NC2CCCCC2)cc1	5.0	-16.7	-9.5	514.2*	-0.6	x
O=C(O)c1cccc(N2C(=O)/C(=C/c3ccc(SCc4ccc(Cl)cc4)o3)SC2=S)c1	1.5	-26.1	22.2	573.5*	-1.2	15.0
O=C1NC(c2ccccc2)COC(=O)C(Cc2ccc(F)cc2)CCC=CCC1CC(=O)N(CCO)Cc1ccccc1 (stereo unspecified)	x	x	x	x	x	-3.4
CC(=O)Nc1c2c(nn1-c1ccccc1C)CSC2	-2.8	-10.4	57.5*	7.4	-2.7	12.2
COc1cc(C=NNC(=O)CNC(=O)c2cccc([N+](=O)[O-])c2)ccc1O	x	x	x	x	x	16.0
Cc1cc(-c2ccco2)c(C#N)c2nc3ccccc3n12	-8.2	-44.7	-2.3	+	-3.2	x
